Measured values from PubChem BioAssay (NCATS).
Inconclusive results are not listed. Active and inactive are the calls of the source. Calls come from the whole dose curve; as a rule, active = well fitted curve in the direction sought with a large enough effect; inconclusive = small, poorly fitted or top-dose-only effect, or another doubt; inactive = no such curve, though single readings can be large; an effect the other way counts as inactive or inconclusive.

What was measured:
[1] = Quantitative High-Throughput drug screen in 47 multiple myeloma cell lines against the NCATS MIPE library collection: INA6_PLB cell viability assay (AID 1918965; note: nearly all actives have a fitted effect of over 55% in size)
Summary of the method: (§1)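 Myeloma cell lines, 500 cells per well, exposed to MIPE 4.0 library compounds for 48 h at 37C, 5% CO2. Viability from ATP by CellTiter-Glo luminescence; normalised to DMSO (100%) and media-only (0%) wells.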

[2] = Quantitative High-Throughput drug screen in 47 multiple myeloma cell lines against the NCATS MIPE library collection: JJN3_DSMZ cell viability assay (AID 1918966; note: nearly all actives have a fitted effect of over 50% in size)
Summary of the method: (§2)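 CellTiter-Glo luminescence (ATP) after 48 h compound exposure, 37C/5% CO2; 500 cells/well; MIPE 4.0 approved/investigational drugs pinned in; DMSO = 100%, media only = 0% viability.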

[3] = Quantitative High-Throughput drug screen in 47 multiple myeloma cell lines against the NCATS MIPE library collection: H1112_PLB cell viability assay (AID 1918967; note: nearly all actives have a fitted effect of over 30% in size)
Summary of the method: as §2

[4] = Quantitative High-Throughput drug screen in 47 multiple myeloma cell lines against the NCATS MIPE library collection: Karpas25_ECACC cell viability assay (AID 1918968; note: nearly all actives have a fitted effect of over 35% in size)
Summary of the method: as §2

[5] = Quantitative High-Throughput drug screen in 47 multiple myeloma cell lines against the NCATS MIPE library collection: KMS27_JCRB cell viability assay (AID 1918970); settings: KMS27 myeloma cells, CellTiter-Glo ATP viability, 48 h; viability (% of DMSO): at 45.8 µM (top of the series); note: nearly all actives have a fitted effect of over 30% in size
Summary of the method: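 CellTiter-Glo luminescence after 48 h drug exposure at 37 °C; 500 cells/well, 1536-well format, pin-tool compound addition; DMSO = 100%, media-only = 0% viability.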

[6] = Quantitative High-Throughput drug screen in 47 multiple myeloma cell lines against the NCATS MIPE library collection: KMS12BM_JCRB cell viability assay (AID 1918971); note: nearly all actives have a fitted effect of over 35% in size
Summary of the method: (§3)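 Approved and investigational drugs from MIPE 4.0 were added by pin tool to 500 cells per well. After 48 hours at 37C, ATP-based CellTiter-Glo luminescence indicated remaining viability.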

[7] = Quantitative High-Throughput drug screen in 47 multiple myeloma cell lines against the NCATS MIPE library collection: KMS12PE_JCRB cell viability assay (AID 1918972); note: nearly all actives have a fitted effect of over 30% in size
Summary of the method: as §1

[8] = Quantitative High-Throughput drug screen in 47 multiple myeloma cell lines against the NCATS MIPE library collection: KMS26_JCRB cell viability assay (AID 1918975); note: nearly all actives have a fitted effect of over 45% in size
Summary of the method: as §3

[9] = Quantitative High-Throughput drug screen in 47 multiple myeloma cell lines against the NCATS MIPE library collection: MMM1_PLB cell viability assay (AID 1918976); note: nearly all actives have a fitted effect of over 35% in size
Summary of the method: (§4)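 500 cells/well per myeloma line exposed to pinned MIPE 4.0 compounds for 48 h at 37 °C, 5% CO2. Viability read as ATP by CellTiter-Glo luminescence, normalised to DMSO-only (100%) and media-only (0%) wells.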

[10] = Quantitative High-Throughput drug screen in 47 multiple myeloma cell lines against the NCATS MIPE library collection: MOLP8_DSMZ cell viability assay (AID 1918977); note: nearly all actives have a fitted effect of over 45% in size
Summary of the method: as §4

[11] = Quantitative High-Throughput drug screen in 47 multiple myeloma cell lines against the NCATS MIPE library collection: NCIH929_DSMZ cell viability assay (AID 1918978); note: nearly all actives have a fitted effect of over 35% in size
Summary of the method: as §4

[12] = Quantitative High-Throughput drug screen in 47 multiple myeloma cell lines against the NCATS MIPE library collection: OCIMY1_PLB cell viability assay (AID 1918979); note: nearly all actives have a fitted effect of over 35% in size
Summary of the method: as §4

[13] = Quantitative High-Throughput drug screen in 47 multiple myeloma cell lines against the NCATS MIPE library collection: MM1S_ATCC cell viability assay (AID 1918980); note: nearly all actives have a fitted effect of over 45% in size
Summary of the method: as §4

[14] = Quantitative High-Throughput drug screen in 47 multiple myeloma cell lines against the NCATS MIPE library collection: MM1R_ATCC cell viability assay (AID 1918981); note: nearly all actives have a fitted effect of over 35% in size
Summary of the method: as §4

[15] = Quantitative High-Throughput drug screen in 47 multiple myeloma cell lines against the NCATS MIPE library collection: LP1_DSMZ cell viability assay (AID 1918982); note: nearly all actives have a fitted effect of over 35% in size
Summary of the method: as §4

[16] = Quantitative High-Throughput drug screen in 47 multiple myeloma cell lines against the NCATS MIPE library collection: KMS28PE_JCRB cell viability assay (AID 1918983); note: nearly all actives have a fitted effect of over 35% in size
Summary of the method: as §4

[17] = Quantitative High-Throughput drug screen in 47 multiple myeloma cell lines against the NCATS MIPE library collection: L363_DSMZ cell viability assay (AID 1918984); note: nearly all actives have a fitted effect of over 40% in size
Summary of the method: as §4

[18] = Quantitative High-Throughput drug screen in 47 multiple myeloma cell lines against the NCATS MIPE library collection: KMS34_JCRB cell viability assay (AID 1918985); note: nearly all actives have a fitted effect of over 40% in size
Summary of the method: as §4

[19] = Quantitative High-Throughput drug screen in 47 multiple myeloma cell lines against the NCATS MIPE library collection: KMS21BM_JCRB cell viability assay (AID 1918974); settings: ATP luminescence, 48 h; viability: at 45.8 µM (top of the series)
Summary of the method: as §2
Potency is the fitted concentration of half-maximal effect.

COC[C@H](NC(=O)c1cnc(C)s1)C(=O)N[C@@H](COC)C(=O)N[C@@H](Cc1ccccc1)C(=O)[C@@]1(C)CO1
active: Potency [1] 74.3 nM | Potency [2] 93.5 nM | Potency [3] 93.5 nM | Potency [4] 74.3 nM | Potency [5] 74.3 nM | Potency [6] 93.5 nM | Potency [7] 37.2 nM | Potency [8] 148 nM | Potency [9] 1050 nM | Potency [10] 46.9 nM | Potency [11] 52.6 nM | Potency [12] 41.8 nM | Potency [13] 59 nM | Potency [14] 41.8 nM | Potency [15] 148 nM | Potency [16] 66.2 nM | Potency [17] 37.2 nM

CCC(C(=O)O)C1CCC(C)C(C(C)C(O)C(C)C(=O)C(CC)C2OC3(C=CC(O)[C@@]4(CC[C@](C)(C5CC[C@@](O)(CC)C(C)O5)O4)O3)C(C)CC2C)O1 (stereo partly drawn)
active: Potency [1] 1660 nM | Potency [2] 1050 nM | Potency [3] 8330 nM | Potency [4] 7430 nM | Potency [5] 743 nM | Potency [6] 148 nM | Potency [7] 743 nM | Potency [8] 526 nM | Potency [9] 6620 nM | Potency [10] 743 nM | Potency [11] 10500 nM | Potency [12] 5260 nM | Potency [13] 2350 nM | Potency [14] 3720 nM | Potency [16] 16600 nM | Potency [17] 833 nM | Potency [18] 6620 nM

Cn1c(Nc2ccc(C(F)(F)F)cc2)nc2cc(Oc3ccnc(-c4ncc(C(F)(F)F)[nH]4)c3)ccc21
active: Potency [1] 20900 nM | Potency [2] 16600 nM | Potency [3] 8330 nM | Potency [4] 3720 nM | Potency [5] 14800 nM | Potency [7] 5260 nM | Potency [19] 5900 nM | Potency [13] 9350 nM | Potency [16] 23500 nM | Potency [17] 16600 nM

CN(C)c1ccc(C(=O)NCCCCCCC(=O)NO)cc1
active: Potency [1] 166 nM | Potency [2] 1050 nM | Potency [3] 1870 nM | Potency [4] 469 nM | Potency [5] 66.2 nM | Potency [6] 235 nM | Potency [7] 93.5 nM | Potency [19] 41.8 nM | Potency [8] 2960 nM | Potency [10] 743 nM | Potency [11] 833 nM | Potency [12] 1870 nM | Potency [13] 833 nM | Potency [14] 590 nM | Potency [16] 935 nM | Potency [17] 83.3 nM | Potency [18] 662 nM

O=C(CCCCCCC(=O)Nc1cccnc1)NO
active: Potency [1] 833 nM | Potency [2] 4180 nM | Potency [3] 5900 nM | Potency [4] 1660 nM | Potency [5] 7430 nM | Potency [6] 1870 nM | Potency [7] 2960 nM | Potency [19] 2350 nM | Potency [8] 3720 nM | Potency [10] 3320 nM | Potency [11] 3720 nM | Potency [12] 14800 nM | Potency [13] 3320 nM | Potency [14] 2640 nM | Potency [16] 4180 nM | Potency [17] 5900 nM | Potency [18] 3720 nM

O=C1NC(=O)[C@@H](c2cn3c4c(cccc24)CCC3)[C@H]1c1c[nH]c2ccccc12
active: Potency [1] 209 nM | Potency [2] 16600 nM | Potency [3] 1660 nM | Potency [4] 833 nM | Potency [5] 83.3 nM | Potency [6] 209 nM | Potency [7] 148 nM | Potency [8] 16600 nM | Potency [11] 11800 nM | Potency [13] 18700 nM | Potency [14] 14800 nM | Potency [15] 1050 nM | Potency [16] 833 nM | Potency [17] 118 nM | Potency [18] 418 nM

CS[C@H]1SC[C@@H]2C(=O)N(C)[C@H](C(C)C)C(=O)OC[C@H](NC(=O)c3cnc4ccccc4n3)C(=O)N[C@H](C)C(=O)N(C)[C@@H]1C(=O)N(C)[C@H](C(C)C)C(=O)OC[C@H](NC(=O)c1cnc3ccccc3n1)C(=O)N[C@H](C)C(=O)N2C
active: Potency [1] 1 nM | Potency [2] 5.3 nM | Potency [3] 11.8 nM | Potency [4] 1 nM | Potency [5] 1 nM | Potency [6] 3 nM | Potency [7] 1 nM | Potency [8] 13.2 nM | Potency [9] 11.8 nM | Potency [11] 1 nM | Potency [12] 20.9 nM | Potency [13] 3 nM | Potency [14] 1.9 nM | Potency [15] 6.6 nM | Potency [16] 3 nM | Potency [18] 4.7 nM

C=CC(=O)Nc1ccc2ncnc(Nc3ccc(OCc4cccc(F)c4)c(Cl)c3)c2c1
active: Potency [1] 662 nM | Potency [2] 18700 nM | Potency [3] 1050 nM | Potency [4] 1870 nM | viability (% of DMSO) [5] 70.4% | Potency [6] 418 nM | Potency [7] 74.3 nM | Potency [8] 9350 nM | Potency [10] 6620 nM | Potency [11] 4180 nM | Potency [12] 14800 nM | Potency [13] 1660 nM | Potency [14] 8330 nM | Potency [15] 5900 nM | Potency [16] 2640 nM | Potency [17] 29.6 nM

Nc1ncn([C@@H]2O[C@H](CO)[C@@H](O)[C@@H]2O)c(=O)n1
active: Potency [1] 1180 nM | Potency [2] 11800 nM | Potency [3] 18700 nM | Potency [4] 3320 nM | Potency [5] 9350 nM | Potency [6] 8330 nM | Potency [7] 1320 nM | Potency [19] 1870 nM | Potency [8] 13200 nM | Potency [12] 14800 nM | Potency [13] 18700 nM | Potency [14] 14800 nM | Potency [16] 20900 nM | Potency [17] 5900 nM | Potency [18] 11800 nM

COc1ccc2c(c1OC)C(=O)OC2[C@H]1c2c(cc3c(c2OC)OCO3)CCN1C (stereo partly drawn)
active: Potency [1] 52.6 nM | Potency [2] 5260 nM | Potency [3] 235 nM | Potency [4] 235 nM | Potency [5] 132 nM | Potency [6] 41.8 nM | Potency [7] 105 nM | Potency [19] 148 nM | Potency [8] 3320 nM | Potency [9] 2640 nM | Potency [10] 6620 nM | Potency [11] 1870 nM | Potency [13] 332 nM | Potency [14] 418 nM | Potency [15] 132 nM | Potency [16] 52.6 nM | Potency [17] 74.3 nM | Potency [18] 37.2 nM
